Results: PubChem BioAssay (NCI)
The panel holds about 83,000 compounds, 20% with a hit somewhere; the sample as a whole holds those more often.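 Plates (96-well) were seeded with cells, treated with compound at one concentration, and incubated for 48 hours before percent growth was determined.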 The source made the active and inactive calls. How the source made its calls: active means growth percent below 10; inactive means the rest.

Legend:
Test in all cases: NCI-60 one-dose screen, 48 h (100 = growth as untreated, 0 = no growth, -100 = all killed)
Conditions in all cases: 10 µM unless noted
T-47D breast = tested on: T-47D breast
BT-549 breast = tested on: BT-549 breast
MDA-MB-435 melanoma = tested on: MDA-MB-435 melanoma
SW-620 colon = tested on: SW-620 colon
MCF7 breast = tested on: MCF7 breast
HCT-116 colon = tested on: HCT-116 colon
HCC-2998 colon = tested on: HCC-2998 colon
KM12 colon = tested on: KM12 colon

Measured: growth

CCO/C=N/C1=C(C#N)C(c2ccc(OC)cc2)c2sc3c(CC)cccc3c2O1 (stereo not drawn)
inactive: T-47D breast 35.8% | BT-549 breast 63% | SW-620 colon 35.3% | MCF7 breast 24.6% | HCT-116 colon 24.1% | HCC-2998 colon 44.3% | KM12 colon 18.9%
active: MDA-MB-435 melanoma -39.2%

COc1ccc(/C=C(\C#N)C(=O)N2c3ccccc3Sc3ccc(SC)cc32)cc1F
inactive: T-47D breast 70.9% | BT-549 breast 104% | MDA-MB-435 melanoma 97.9% | SW-620 colon 95.2% | MCF7 breast 95.9% | HCT-116 colon 91.2% | HCC-2998 colon 90.5% | KM12 colon 95.3%

CCOc1ccc(C(=O)Nc2ncc(Cc3ccc(F)cc3)s2)cc1
active: MDA-MB-435 melanoma -16.1%
inactive: T-47D breast 34.1% | BT-549 breast 57.1% | SW-620 colon 26.1% | MCF7 breast 19.1% | HCT-116 colon 13.2% | HCC-2998 colon 15.5% | KM12 colon 16.7%

CC(c1ccccc1)N1CSc2nc3ncncc3n2C1 (stereo not drawn)
inactive: T-47D breast 34% | BT-549 breast 59% | MDA-MB-435 melanoma 23.5% | SW-620 colon 41.1% | HCT-116 colon 19.2% | HCC-2998 colon 23.8% | KM12 colon 21.8%
active: MCF7 breast 5.38%

COc1ccc([C@H]2[C@H](O)C(=O)N2c2cc(OC)c(OC)c(OC)c2)cc1F
active: BT-549 breast -21.1% | MDA-MB-435 melanoma -10.4% | HCT-116 colon 0.995% | KM12 colon 9.99%
inactive: T-47D breast 68.7% | SW-620 colon 22.2% | MCF7 breast 11% | HCC-2998 colon 10.9%

CCO/C=N/C1=C(C#N)C(c2ccc(F)cc2)c2sc3c(CC)cccc3c2O1 (stereo not drawn)
active: MDA-MB-435 melanoma -12.9%
inactive: T-47D breast 42.7% | BT-549 breast 27.7% | SW-620 colon 30.1% | MCF7 breast 14.8% | HCT-116 colon 16.2% | HCC-2998 colon 15.6% | KM12 colon 14.8%

Cc1ccc(-c2cc3nc(C(Cl)Cl)nc(-c4ccco4)n3n2)cc1
active: SW-620 colon 8.55% | MCF7 breast 3.51% | HCT-116 colon 1.68% | HCC-2998 colon -50% | KM12 colon -21.3%
inactive: T-47D breast 21.2% | BT-549 breast 86.5% | MDA-MB-435 melanoma 18.1%

CC1(C)NCCC[C@]2(C)[C@H]3C/C(=N\O)C4[C@@H]5C[C@@](C)(CO)CC[C@]5(C)CC[C@@]4(C)[C@]3(C)CC[C@@H]12 (stereo partly drawn)
inactive: T-47D breast 85.3% | BT-549 breast 97.6% | MDA-MB-435 melanoma 111% | SW-620 colon 103% | MCF7 breast 86.9% | HCT-116 colon 86.3% | HCC-2998 colon 105% | KM12 colon 104%

COc1cc(-c2nc(-c3ccccc3)[nH]c2-c2ccnc(NCCCNS(=O)(=O)c3cccc(F)c3)n2)ccc1Cl
inactive: T-47D breast 24.1% | BT-549 breast 71% | MDA-MB-435 melanoma 22.5% | SW-620 colon 71.3% | MCF7 breast 35.3% | HCT-116 colon 18.8% | HCC-2998 colon 55.5% | KM12 colon 39.8%

C#CC(=O)N(c1ccc(OC)cc1OC)C(C(=O)NCC(=O)OCC)c1cccs1 (stereo not drawn)
inactive: T-47D breast 38.1% | BT-549 breast 70.3% | MDA-MB-435 melanoma 95.5% | MCF7 breast 49.1% | HCT-116 colon 41.9% | HCC-2998 colon 110% | KM12 colon 28.5%
active: SW-620 colon 2.04%

Cc1ccc(N2C(=O)/C(=C/C=C/c3ccco3)SC2=S)cc1
inactive: T-47D breast 71.6% | BT-549 breast 126% | MDA-MB-435 melanoma 90.6% | SW-620 colon 90.1% | MCF7 breast 66.4% | HCT-116 colon 94.2% | HCC-2998 colon 101% | KM12 colon 95.4%

O=S(=O)(NCCCNc1nccc(-n2cnc3ccccc32)n1)c1ccc(C(F)(F)F)cc1
inactive: T-47D breast 44.7% | BT-549 breast 88.2% | MDA-MB-435 melanoma 93.4% | SW-620 colon 106% | MCF7 breast 83.4% | HCT-116 colon 75.9% | HCC-2998 colon 112% | KM12 colon 79.8%

CS(=O)(=O)c1ccc(-n2cc(/C=N/O)c(-c3ccccc3)n2)cc1
inactive: T-47D breast 59.1% | BT-549 breast 60.7% | MDA-MB-435 melanoma 85.9% | SW-620 colon 104% | MCF7 breast 21.5% | HCT-116 colon 92.1% | HCC-2998 colon 95.4% | KM12 colon 96.9%

CCOC(=O)C1=NNC(c2ccc(Cl)cc2)C1C(=O)N1C(=S)NC(=O)C1CC(C)C (stereo not drawn)
inactive: T-47D breast 89.1% | BT-549 breast 106% | MDA-MB-435 melanoma 104% | SW-620 colon 95.3% | MCF7 breast 91.5% | HCT-116 colon 97.8% | HCC-2998 colon 121% | KM12 colon 101%

Cc1ccc(-n2cc(/C=N/NC(=O)c3ccncc3)c(-c3ccc(S(C)(=O)=O)cc3)n2)cc1
inactive: T-47D breast 93.1% | BT-549 breast 74.1% | MDA-MB-435 melanoma 23.6% | SW-620 colon 64.6% | MCF7 breast 72.2% | HCT-116 colon 61.1% | HCC-2998 colon 98.1% | KM12 colon 58%

CC(C)(C)c1ccc(C(=O)Nc2sc3c(c2C(N)=O)CC/C(=N\O)C3)cc1
active: T-47D breast 1.45% | MCF7 breast 5.51% | KM12 colon 6.97%
inactive: BT-549 breast 16.2% | MDA-MB-435 melanoma 13.6% | SW-620 colon 17.6% | HCT-116 colon 10.5% | HCC-2998 colon 34.3%

CC/C(=C/c1cc(OC)ccc1O)c1ccc2cc(OC)ccc2[o+]1
inactive: T-47D breast 52.9% | BT-549 breast 51.5% | SW-620 colon 33.2% | MCF7 breast 16.6% | HCT-116 colon 26.8% | HCC-2998 colon 81.8% | KM12 colon 46.1%
active: MDA-MB-435 melanoma -28.3%

CS(=O)(=O)c1ccc(-c2nn(-c3ccccc3)cc2/C=N/NC(=O)c2nc(N)n[nH]2)cc1
inactive: T-47D breast 101% | BT-549 breast 103% | MDA-MB-435 melanoma 91.9% | SW-620 colon 88.4% | MCF7 breast 88.3% | HCT-116 colon 94.8% | HCC-2998 colon 117% | KM12 colon 94.7%

COc1ccc(COc2ccc(/C=C3\C(=O)Nc4ccccc43)cc2OC)cc1
inactive: T-47D breast 113% | BT-549 breast 92.1% | MDA-MB-435 melanoma 106% | SW-620 colon 99.1% | MCF7 breast 94% | HCT-116 colon 108% | HCC-2998 colon 102% | KM12 colon 104%

O=C(Nc1nc2ccc([N+](=O)[O-])cc2s1)Nc1ccccc1Br
inactive: T-47D breast 33.8% | BT-549 breast 71.7% | MDA-MB-435 melanoma 38.2% | SW-620 colon 39.2% | MCF7 breast 24.8% | HCT-116 colon 18.1% | HCC-2998 colon 37.8% | KM12 colon 15.1%

CCN(CC)c1ccc(NC2=C(Cl)C(=O)c3nc(C)ccc3C2=O)cc1
inactive: BT-549 breast 132% | KM12 colon 101%
active: T-47D breast -36% | MDA-MB-435 melanoma -76% | SW-620 colon -29.3% | MCF7 breast -38.5% | HCT-116 colon -63.8% | HCC-2998 colon 9.75%

O=C(NCCn1ccnc1)c1ccc(-c2nc3ccc4[nH]ncc4c3c3c2CCCC3)cc1
inactive: T-47D breast 56% | BT-549 breast 44.2% | SW-620 colon 57.4% | MCF7 breast 20.5% | HCT-116 colon 37% | HCC-2998 colon 81.6% | KM12 colon 26%
active: MDA-MB-435 melanoma -1.93%

CCOP(=O)(OCC)OC[C@]12CCC(C)(C)C=C1[C@H]1CC[C@@H]3[C@@]4(C)CC[C@H](OP(=O)(OCC)OCC)C(C)(C)[C@@H]4CC[C@@]3(C)[C@]1(C)CC2
active: BT-549 breast -20.2% | MDA-MB-435 melanoma -38.4% | SW-620 colon -48.4% | MCF7 breast -47.5% | HCT-116 colon -59.8% | HCC-2998 colon -50.9% | KM12 colon 3.6%
inactive: T-47D breast 13.5%

COc1cc(OC)cc(C(=O)Nc2cccc(C#Cc3cccc4[nH]nc(N)c34)c2)c1
inactive: T-47D breast 31.2% | BT-549 breast 33.7% | SW-620 colon 15.9% | MCF7 breast 26.2% | HCT-116 colon 13% | HCC-2998 colon 43.3% | KM12 colon 12%
active: MDA-MB-435 melanoma -38.1%

COc1cc(-c2nc(SCCC(C)C)nc(NNC(=O)c3ccncc3)c2C#N)cc(OC)c1OC
inactive: T-47D breast 43% | BT-549 breast 104% | MDA-MB-435 melanoma 90.1% | SW-620 colon 110% | MCF7 breast 74.7% | HCT-116 colon 84.5% | HCC-2998 colon 92.1% | KM12 colon 86.5%

NS(=O)(=O)c1ccc(-n2cc(CN3CCNCC3)nn2)cc1
inactive: T-47D breast 107% | BT-549 breast 110% | MDA-MB-435 melanoma 106% | SW-620 colon 109% | MCF7 breast 98.9% | HCT-116 colon 107% | HCC-2998 colon 101% | KM12 colon 105%

c1n[nH]cc1-c1nc2ccc3[nH]ncc3c2c2c1CCCC2
inactive: T-47D breast 15.7% | HCC-2998 colon 33.5%
active: BT-549 breast -18.9% | MDA-MB-435 melanoma 1.93% | SW-620 colon 6.24% | MCF7 breast 3.93% | HCT-116 colon -3.08% | KM12 colon 5.28%

C#Cc1nc(C(=O)NCCC(=O)Nc2ccc(NC(=O)c3ccc(/C=C/C(=O)c4nccn4C)cc3)cc2)cs1
inactive: T-47D breast 49.3% | BT-549 breast 54.3% | MDA-MB-435 melanoma 27% | SW-620 colon 15.7% | HCC-2998 colon 93.5%
active: MCF7 breast 8.54% | HCT-116 colon -33.1% | KM12 colon 9.96%

FC(F)(F)c1cc(Nc2cccc(Oc3ccc(NC4=NCCN4)nc3)c2)ccc1Cl
inactive: T-47D breast 23.4% | BT-549 breast 44.7%
active: MDA-MB-435 melanoma -40% | SW-620 colon -75.8% | MCF7 breast -42.5% | HCT-116 colon -48.5% | HCC-2998 colon -58% | KM12 colon -60.4%

COc1cc2c(cc1OC)C(Sc1ccc(C)cc1)c1c(nc(N)c(C#N)c1N)O2 (stereo not drawn)
active: T-47D breast -28.9% | MDA-MB-435 melanoma -31.3% | SW-620 colon -36.6% | MCF7 breast -66.9% | HCT-116 colon -69.6% | HCC-2998 colon -85.2% | KM12 colon -52.5%
inactive: BT-549 breast 35%

Cc1nn(-c2ccccc2)c2ncnc(N/N=C/c3cccc(O)c3)c12
active: MDA-MB-435 melanoma 3.94%
inactive: T-47D breast 17.8% | BT-549 breast 46.8% | SW-620 colon 34% | MCF7 breast 17.8% | HCT-116 colon 24% | HCC-2998 colon 72.6% | KM12 colon 29.3%
